Measured values published in PubChem BioAssay.
Calls of active or inactive are those of the source. Unless noted, no stated cut-off is given here; in the data, active means inhibition above about 25%; inactive means the rest.

Target: Nuclear receptor coactivator 1 (Homo sapiens) (UniProt Q15788)
Sequence (Q15788 whole entry, looked up): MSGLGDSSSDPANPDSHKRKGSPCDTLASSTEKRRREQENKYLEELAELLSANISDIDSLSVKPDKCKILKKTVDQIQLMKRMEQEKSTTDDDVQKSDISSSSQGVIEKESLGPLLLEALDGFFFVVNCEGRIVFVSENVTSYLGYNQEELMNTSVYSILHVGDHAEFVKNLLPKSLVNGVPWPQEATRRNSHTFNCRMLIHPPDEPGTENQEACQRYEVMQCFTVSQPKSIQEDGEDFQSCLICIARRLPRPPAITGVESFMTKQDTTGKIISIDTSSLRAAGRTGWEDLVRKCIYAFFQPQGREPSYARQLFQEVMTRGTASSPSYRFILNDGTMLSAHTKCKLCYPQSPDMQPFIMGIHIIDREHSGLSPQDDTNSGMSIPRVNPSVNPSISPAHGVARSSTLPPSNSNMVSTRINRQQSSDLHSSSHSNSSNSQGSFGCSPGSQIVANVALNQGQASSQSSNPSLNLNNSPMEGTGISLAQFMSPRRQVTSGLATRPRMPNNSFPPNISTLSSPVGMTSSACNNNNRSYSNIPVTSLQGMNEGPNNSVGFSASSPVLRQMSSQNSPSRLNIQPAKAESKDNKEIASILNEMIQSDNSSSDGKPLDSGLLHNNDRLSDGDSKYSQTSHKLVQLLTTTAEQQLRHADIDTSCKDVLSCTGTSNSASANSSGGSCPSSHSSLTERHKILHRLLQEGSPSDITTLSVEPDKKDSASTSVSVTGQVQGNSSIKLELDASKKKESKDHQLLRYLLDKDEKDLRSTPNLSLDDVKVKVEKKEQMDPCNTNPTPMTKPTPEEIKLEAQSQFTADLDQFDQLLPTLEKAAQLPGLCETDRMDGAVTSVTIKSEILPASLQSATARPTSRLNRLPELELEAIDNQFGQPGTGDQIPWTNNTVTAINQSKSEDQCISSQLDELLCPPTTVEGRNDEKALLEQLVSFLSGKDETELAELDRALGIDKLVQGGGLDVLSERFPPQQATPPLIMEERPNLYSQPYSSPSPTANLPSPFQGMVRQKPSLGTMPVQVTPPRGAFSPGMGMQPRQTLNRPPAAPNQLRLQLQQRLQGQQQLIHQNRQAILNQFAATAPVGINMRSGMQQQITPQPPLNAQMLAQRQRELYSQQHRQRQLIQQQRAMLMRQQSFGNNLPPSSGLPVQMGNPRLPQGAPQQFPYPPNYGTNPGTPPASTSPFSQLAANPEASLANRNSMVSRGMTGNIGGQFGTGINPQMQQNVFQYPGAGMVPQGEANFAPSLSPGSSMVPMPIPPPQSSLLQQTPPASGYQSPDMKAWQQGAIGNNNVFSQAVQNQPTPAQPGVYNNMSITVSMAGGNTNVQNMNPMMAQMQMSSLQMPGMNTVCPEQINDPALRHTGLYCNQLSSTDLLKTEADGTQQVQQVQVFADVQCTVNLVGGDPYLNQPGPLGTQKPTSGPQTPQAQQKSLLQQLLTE
Assay: SRC1 coactivator transcriptional activity inhibitors, confirmation, cell-based, luminescence, quadruplicate (AID 588820;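 active means mean inhibition above 46.68%, the untreated control wells mean plus 3 SD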;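 further: 0% = DMSO wells and 100% = gossypol 36 µM treated wells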)
Conditions: HEK293 GAL4-SRC1 luciferase reporter, at 3.6 µM, stronger effect = higher value
In the case of `COc1ccc(N2CCN(C(=O)c3ccc(CS(=O)c4cccc(C)c4)o3)CC2)cc1` (stereo not given), the inhibition is reported as -16.2% (inactive). In the case of `COC(=O)C(C)Sc1nc(NCc2ccccc2)nc(N(C)C)n1` (stereo not given), the inhibition is reported as -11.2% (inactive). For `O=C(Cc1cccs1)N(CC1CCCO1)C1(C(=O)NC2CCCC2)CCCCC1` (stereo not given), the inhibition was 3.51% (inactive). With `Cc1ccccc1CN1CCN(C(=O)CC(C)C)CC1` the inhibition was -18.4% (inactive). In the case of `CCOc1ccccc1N1CCN(CC(=O)NC(C)c2ccccc2)CC1` (stereo not given), the inhibition is reported as -9.98% (inactive). In the case of `CCOc1ccc(OCCC(=O)OCC(=O)NNC(=O)c2ccccc2)cc1`, the inhibition is reported as -5.67% (inactive). In the case of `O=C(COc1ccc(F)cc1Cl)Nc1ccc(N2CCOCC2)cc1N1CCOCC1`, the inhibition is reported as -16.6% (inactive). In the case of `CC(C)C[C@H](NC(=O)c1nc[nH]c1C(=O)N1CCN(C(=O)OC(C)(C)C)CC1)C(=O)OC(C)(C)C`, the inhibition is reported as 21.8% (inactive). With `CO/N=C/C(c1ccc(Cl)nc1)S(=O)(=O)c1ccccc1` (stereo not given) the inhibition was -12.5% (inactive). For `O=C(NCCc1ccc(F)cc1)C(=O)NCC1CCCN1S(=O)(=O)c1ccccc1` (stereo not given), the inhibition was -36.4% (inactive). For `COc1ccccc1-c1cccc(-c2nc(C(=O)N3CCCCC3)cc3c2[C@H](CCO)N(S(=O)C(C)(C)C)C3)c1` (stereo not given in full), the inhibition was -56.9% (inactive). In the case of `CCOCCOC(=O)c1[nH]c2c(c1C)C(=O)CC(c1cc(OC)c(OC)c(OC)c1)C2` (stereo not given), the inhibition is reported as -15.9% (inactive). In the case of `COc1ccc2cc3cc(C(=O)NCc4cccs4)oc3nc2c1`, the inhibition is reported as 4.16% (inactive). With `O=S(=O)(NCC1CN(S(=O)(=O)c2c(F)cccc2F)C1)c1ccc2c(c1)OCCO2` the inhibition was 2.79% (inactive). With `COc1ccc(CNC(=O)c2cc3c(C)nc4ccccc4c3o2)c(OC)c1` the inhibition was -5.62% (inactive). With `COc1ccc(C[C@H]2COC(=O)[C@@H]2Cc2ccc(OC3OC(CO)C(O)C(O)C3O)c(OC)c2)cc1OC` (stereo not given in full) the inhibition was 9.39% (inactive). For `CCCCCCN1C2=NCCCN2c2ccccc21`, the inhibition was 1.1% (inactive). For `Cc1nn(-c2ccccc2)c(C)c1NC(=O)COC(=O)C1CC(=O)N(CCc2ccccc2)C1` (stereo not given), the inhibition was -14.4% (inactive). In the case of `O=C(NCc1ccccc1)C(c1ccccc1)N(Cc1cccs1)C(=O)c1cnccn1` (stereo not given), the inhibition is reported as -71.6% (inactive). In the case of `COc1ccccc1CCNC(=O)CCn1c(=O)c2cccn2c2ccc(F)cc21`, the inhibition is reported as -9.66% (inactive). With `CCN(CC(=O)Nc1ccc(NC(C)=O)cc1)C(=O)Cc1ccc(S(=O)(=O)N2CCOCC2)s1` the inhibition was 6.3% (inactive). In the case of `Cc1cccc(NC(=O)C2CCN(S(=O)(=O)c3ccc4c(c3)OCCCO4)CC2)n1`, the inhibition is reported as -23.6% (inactive). With `COc1ccc(C(=O)NNC(=O)C(=O)N2CCCCC2)cc1OC` the inhibition was -5.24% (inactive). In the case of `COc1ccc(-c2csc(NC(=O)c3ccccc3NS(=O)(=O)c3ccc(C)cc3)n2)cc1`, the inhibition is reported as 19.3% (inactive). With `O=C(CSc1nc2ccccc2[nH]1)Nc1cccc(S(=O)(=O)N2CCOCC2)c1` the inhibition was 3.06% (inactive). In the case of `O=C1c2cccc(OCc3ccc(F)cc3)c2CCN1Cc1ccccc1`, the inhibition is reported as 20.6% (inactive). In the case of `CCOc1ccc(-c2nnc3ccc(SCC(=O)NCc4ccco4)nn23)cc1`, the inhibition is reported as -6.9% (inactive). In the case of `CC(=O)N1CN(C2CCCC2)Cc2c1sc1c2CCCC1`, the inhibition is reported as 6.63% (inactive). For `O=C(Nc1ccccc1)c1ccc(S(=O)(=O)NCc2cccnc2)cc1`, the inhibition was -8.68% (inactive). With `COc1cc2c(cc1OC)C(C)N(C(=O)c1cc3ccccc3o1)CC2` (stereo not given) the inhibition was -4.6% (inactive). For `Cc1ccccc1-c1ccc(CN2C(C)C(=O)N(Cc3cn(Cc4ccco4)nn3)CCS2(=O)=O)cc1` (stereo not given), the inhibition was 7.13% (inactive). For `CCSc1nnc(NC(=O)C(C)(C(F)(F)F)C(F)(F)F)s1`, the inhibition was -15.3% (inactive). In the case of `Nn1c(SCC(=O)Nc2ccccc2)nnc(Cc2ccccc2)c1=O`, the inhibition is reported as 0.49% (inactive). With `COc1ccccc1NC(=O)c1cc(S(=O)(=O)NC2CCCC2)ccc1F` the inhibition was 3.42% (inactive). For `N#Cc1c(-c2ccccc2)c(C#N)c2nc3ccccc3n2c1N`, the inhibition was 15.8% (inactive). In the case of `CC(C)Oc1ccc(C(=O)Nc2nc3ccccc3[nH]2)cc1`, the inhibition is reported as -74.9% (inactive). With `Cc1ccccc1COc1cccc(/C=N/NC(=O)c2nnn(-c3nonc3N)c2C)c1` the inhibition was 7.5% (inactive). In the case of `CCN(CC)c1ccc(C=Nc2cc(C)ccc2C)c(O)c1`, the inhibition is reported as 3.4% (inactive). In the case of `CCN(CC)S(=O)(=O)c1cccc(C(=O)OCC(=O)Nc2ccc3c(c2)c2ccccc2n3CC)c1`, the inhibition is reported as -11.9% (inactive). For `COc1ccc(CNC(=O)c2cccc(S(=O)(=O)N3CCCCC3)c2)cc1OC`, the inhibition was -20.1% (inactive).

System: not listed separately
Assay: VP16 transactivation inhibitors, counter-screen for SRC1 inhibitor project, cell-based, luminescence, high throughput (AID 588824)
Conditions: cell-based VP16 transactivation luciferase luminescence; at 3.6 µM; stronger effect = higher value
In the case of `COc1ccc(N2CCN(C(=O)c3ccc(CS(=O)c4cccc(C)c4)o3)CC2)cc1` (stereo not given), the inhibition is reported as -2.71% (inactive). In the case of `COC(=O)C(C)Sc1nc(NCc2ccccc2)nc(N(C)C)n1` (stereo not given), the inhibition is reported as -11.6% (inactive). With `O=C(Cc1cccs1)N(CC1CCCO1)C1(C(=O)NC2CCCC2)CCCCC1` (stereo not given) the inhibition was 17.6% (inactive). In the case of `Cc1ccccc1CN1CCN(C(=O)CC(C)C)CC1`, the inhibition is reported as -7.73% (inactive). In the case of `CCOc1ccccc1N1CCN(CC(=O)NC(C)c2ccccc2)CC1` (stereo not given), the inhibition is reported as 0.65% (inactive). For `CCOc1ccc(OCCC(=O)OCC(=O)NNC(=O)c2ccccc2)cc1`, the inhibition was -3.09% (inactive). For `O=C(COc1ccc(F)cc1Cl)Nc1ccc(N2CCOCC2)cc1N1CCOCC1`, the inhibition was 2.25% (inactive). For `CC(C)C[C@H](NC(=O)c1nc[nH]c1C(=O)N1CCN(C(=O)OC(C)(C)C)CC1)C(=O)OC(C)(C)C`, the inhibition was 78.9% (active). For `CO/N=C/C(c1ccc(Cl)nc1)S(=O)(=O)c1ccccc1` (stereo not given), the inhibition was -1.73% (inactive). With `O=C(NCCc1ccc(F)cc1)C(=O)NCC1CCCN1S(=O)(=O)c1ccccc1` (stereo not given) the inhibition was -2.18% (inactive). With `COc1ccccc1-c1cccc(-c2nc(C(=O)N3CCCCC3)cc3c2[C@H](CCO)N(S(=O)C(C)(C)C)C3)c1` (stereo not given in full) the inhibition was -21.5% (inactive). In the case of `CCOCCOC(=O)c1[nH]c2c(c1C)C(=O)CC(c1cc(OC)c(OC)c(OC)c1)C2` (stereo not given), the inhibition is reported as 13.5% (inactive). For `COc1ccc2cc3cc(C(=O)NCc4cccs4)oc3nc2c1`, the inhibition was 39.4% (active). With `O=S(=O)(NCC1CN(S(=O)(=O)c2c(F)cccc2F)C1)c1ccc2c(c1)OCCO2` the inhibition was 17.9% (inactive). For `COc1ccc(CNC(=O)c2cc3c(C)nc4ccccc4c3o2)c(OC)c1`, the inhibition was 22.3% (inactive). With `COc1ccc(C[C@H]2COC(=O)[C@@H]2Cc2ccc(OC3OC(CO)C(O)C(O)C3O)c(OC)c2)cc1OC` (stereo not given in full) the inhibition was 31% (active). In the case of `CCCCCCN1C2=NCCCN2c2ccccc21`, the inhibition is reported as 10.4% (inactive). For `Cc1nn(-c2ccccc2)c(C)c1NC(=O)COC(=O)C1CC(=O)N(CCc2ccccc2)C1` (stereo not given), the inhibition was 2.89% (inactive). In the case of `O=C(NCc1ccccc1)C(c1ccccc1)N(Cc1cccs1)C(=O)c1cnccn1` (stereo not given), the inhibition is reported as -20.6% (inactive). In the case of `COc1ccccc1CCNC(=O)CCn1c(=O)c2cccn2c2ccc(F)cc21`, the inhibition is reported as -15.2% (inactive). For `CCN(CC(=O)Nc1ccc(NC(C)=O)cc1)C(=O)Cc1ccc(S(=O)(=O)N2CCOCC2)s1`, the inhibition was 8.19% (inactive). In the case of `Cc1cccc(NC(=O)C2CCN(S(=O)(=O)c3ccc4c(c3)OCCCO4)CC2)n1`, the inhibition is reported as 17.2% (inactive). With `COc1ccc(C(=O)NNC(=O)C(=O)N2CCCCC2)cc1OC` the inhibition was -0.82% (inactive). In the case of `COc1ccc(-c2csc(NC(=O)c3ccccc3NS(=O)(=O)c3ccc(C)cc3)n2)cc1`, the inhibition is reported as 30.8% (active). With `O=C(CSc1nc2ccccc2[nH]1)Nc1cccc(S(=O)(=O)N2CCOCC2)c1` the inhibition was -4.53% (inactive). In the case of `O=C1c2cccc(OCc3ccc(F)cc3)c2CCN1Cc1ccccc1`, the inhibition is reported as 13.6% (inactive). In the case of `CCOc1ccc(-c2nnc3ccc(SCC(=O)NCc4ccco4)nn23)cc1`, the inhibition is reported as -3.63% (inactive). In the case of `CC(=O)N1CN(C2CCCC2)Cc2c1sc1c2CCCC1`, the inhibition is reported as 14.4% (inactive). With `O=C(Nc1ccccc1)c1ccc(S(=O)(=O)NCc2cccnc2)cc1` the inhibition was 0.28% (inactive). In the case of `COc1cc2c(cc1OC)C(C)N(C(=O)c1cc3ccccc3o1)CC2` (stereo not given), the inhibition is reported as 2.25% (inactive). In the case of `Cc1ccccc1-c1ccc(CN2C(C)C(=O)N(Cc3cn(Cc4ccco4)nn3)CCS2(=O)=O)cc1` (stereo not given), the inhibition is reported as 6.95% (inactive). With `CCSc1nnc(NC(=O)C(C)(C(F)(F)F)C(F)(F)F)s1` the inhibition was 4.32% (inactive). In the case of `Nn1c(SCC(=O)Nc2ccccc2)nnc(Cc2ccccc2)c1=O`, the inhibition is reported as 5.01% (inactive). In the case of `COc1ccccc1NC(=O)c1cc(S(=O)(=O)NC2CCCC2)ccc1F`, the inhibition is reported as 5.69% (inactive). With `N#Cc1c(-c2ccccc2)c(C#N)c2nc3ccccc3n2c1N` the inhibition was 17.8% (inactive). For `CC(C)Oc1ccc(C(=O)Nc2nc3ccccc3[nH]2)cc1`, the inhibition was -39.4% (inactive). With `Cc1ccccc1COc1cccc(/C=N/NC(=O)c2nnn(-c3nonc3N)c2C)c1` the inhibition was 18.5% (inactive). With `CCN(CC)c1ccc(C=Nc2cc(C)ccc2C)c(O)c1` the inhibition was -6.63% (inactive). In the case of `CCN(CC)S(=O)(=O)c1cccc(C(=O)OCC(=O)Nc2ccc3c(c2)c2ccccc2n3CC)c1`, the inhibition is reported as 24.3% (inactive). For `COc1ccc(CNC(=O)c2cccc(S(=O)(=O)N3CCCCC3)c2)cc1OC`, the inhibition was 30.6% (active).
